Growth data for seven compounds are collected here from PubChem BioAssay (NCI).

This is part of a sample that, as a whole, favours compounds with a hit. Of some 83,000 tested, about 20% had one in any assay.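 The endpoint reported here, percent growth, reads 100 for growth as untreated, 0 for no net growth and -100 for all cells dead.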 Unmarked numbers belong to inactive results. Active and inactive are the calls of the source. How the source made its calls: active means growth percent below 10; inactive means the rest.

Test systems include DU-145 prostate; K-562 leukemia; MALME-3M melanoma; MDA-MB-231 breast; RXF 393 renal; SF-268 CNS; SF-295 CNS; SF-539 CNS; UACC-257 melanoma; M14 melanoma; HCT-15 colon; HT29 colon; SNB-75 CNS; SNB-19 CNS; U251 CNS; PC-3 prostate; SK-MEL-5 melanoma; UACC-62 melanoma; LOX IMVI melanoma; SK-MEL-28 melanoma.
Holding throughout (assay): NCI-60 one-dose screen, 48 h (100 = growth as untreated, 0 = no growth, -100 = all killed)
Common to all, as to conditions: 10 µM unless noted

With `Cc1cc[n+](CCCC[n+]2ccc(C)cc2)cc1`, the growth with DU-145 prostate was 101%; with K-562 leukemia it was 109%; in the assay on MALME-3M melanoma, 97.6%; with MDA-MB-231 breast, 105%; with RXF 393 renal, 106%; in the assay on SF-268 CNS, 102%. The growth in the assay on SF-295 CNS is 103%; in the assay with SF-539 CNS it was 102%; in the assay with UACC-257 melanoma, 111%; with M14 melanoma, 95.4%; in the assay on HCT-15 colon, 93%; in the assay on HT29 colon, 113%. Further, the growth is 106% in the assay with SNB-75 CNS; 107% with SNB-19 CNS; 102% in the assay with U251 CNS; 88.7% with PC-3 prostate; 99.2% with SK-MEL-5 melanoma; 97.5% with UACC-62 melanoma. Also, the figures for the growth with LOX IMVI melanoma and in the assay on SK-MEL-28 melanoma were 94.4% and 105%, respectively.

For `CCCCCCCCN(CCCCCCCC)CC(O)c1cc(-c2ccccc2)nc2ccc(OC)cc12` (stereo not given), the growth in the assay with DU-145 prostate is 82.6%; in the assay with K-562 leukemia, 52.2%; with MALME-3M melanoma, 91.3%; with MDA-MB-231 breast, 63.7%; in the assay with RXF 393 renal it was 90.2%; in the assay with SF-268 CNS, 38.3%. Also, the growth was 93.8% in the assay on SF-295 CNS; 0.739% (active) with SF-539 CNS; 83.2% with UACC-257 melanoma; 24.7% in the assay on M14 melanoma; 10.7% in the assay on HCT-15 colon; 80.1% with HT29 colon. In addition, the growth in the assay on SNB-75 CNS was 96.4%; in the assay on SNB-19 CNS, 63.2%; in the assay with U251 CNS it was 15.7%; in the assay on PC-3 prostate, 32.3%; with SK-MEL-5 melanoma, 46.5%; in the assay with UACC-62 melanoma, 52.5%. The growth in the assay on LOX IMVI melanoma is 21%; in the assay with SK-MEL-28 melanoma it was 100%.

Take `Cc1cc2nc(-c3c(N)ncc(C#N)c3-c3ccc(Cl)cc3)[nH]c2cc1C`: the growth is 31.9% in the assay with DU-145 prostate; 62.9% in the assay on K-562 leukemia; 63% in the assay on MALME-3M melanoma; 66.4% with MDA-MB-231 breast; 70.9% with RXF 393 renal; 73.4% in the assay on SF-268 CNS. In addition, the growth in the assay on SF-295 CNS is 58.3%; in the assay with SF-539 CNS it was -9.94% (active); in the assay on UACC-257 melanoma, 51.9%; in the assay on M14 melanoma it was 53.7%; in the assay with HCT-15 colon, 67.2%; in the assay with HT29 colon, 29.8%. Moreover, the growth with SNB-75 CNS is 56.6%; in the assay on SNB-19 CNS, 84.7%; in the assay on U251 CNS, 18%; in the assay with PC-3 prostate it was 53.5%; in the assay on SK-MEL-5 melanoma, 71.9%; in the assay on UACC-62 melanoma it was 57.8%. For the same compound, the growth in the assay with LOX IMVI melanoma is 51.7%; with SK-MEL-28 melanoma it was 57.6%.

Take `O=C(/C=C/c1ccco1)c1cccc(Nc2nc(Nc3ccccc3)nc(Nc3ccccc3)n2)c1`: the growth in the assay with DU-145 prostate is 95%; in the assay with K-562 leukemia, 64.4%; in the assay with MALME-3M melanoma it was 110%; with MDA-MB-231 breast, 67.9%; in the assay with RXF 393 renal, 34.5%; in the assay on SF-268 CNS, 92.9%. The growth is 61.5% with SF-295 CNS; 94.4% with SF-539 CNS; 101% in the assay with UACC-257 melanoma; 92.1% with M14 melanoma; 72% with HCT-15 colon; 79.1% in the assay on HT29 colon. Further, the growth is 60.2% in the assay on SNB-75 CNS; 92.4% in the assay on SNB-19 CNS; 77.1% in the assay on U251 CNS; 66.4% in the assay with PC-3 prostate; 81.2% in the assay on SK-MEL-5 melanoma; 80.3% with UACC-62 melanoma. Further, the results for the growth with LOX IMVI melanoma and in the assay on SK-MEL-28 melanoma were 83.5% and 95%, respectively.

For `COc1cc(-c2nc3ccccc3s2)ccc1OCc1nc2n(n1)S(=O)(=O)c1ccccc1N2c1ccccc1`, the growth with DU-145 prostate is 110%; with K-562 leukemia, 81.7%; in the assay with MALME-3M melanoma, 66.7%; with MDA-MB-231 breast, 79.5%; in the assay with RXF 393 renal it was 114%; in the assay with SF-268 CNS, 102%. Further, the growth in the assay on SF-295 CNS is 107%; in the assay with SF-539 CNS it was 104%; in the assay with UACC-257 melanoma, 112%; in the assay with M14 melanoma it was 120%; in the assay with HCT-15 colon, 99.2%; in the assay with HT29 colon, 104%. For the same compound, the growth with SNB-75 CNS is 103%; with SNB-19 CNS, 105%; with U251 CNS, 98.1%; in the assay with PC-3 prostate, 96.7%; with SK-MEL-5 melanoma it was 84.2%; in the assay on UACC-62 melanoma, 97.8%. The growth in the assay on LOX IMVI melanoma is 93.2%; in the assay with SK-MEL-28 melanoma it was 110%.

For the compound `COc1ccc(Cl)cc1NC(=O)c1cc2c(n1C)-c1nc(NC(=O)C(C)(C)C)sc1CC2`, the growth in the assay with DU-145 prostate was 98.6%; with K-562 leukemia it was 92.2%; in the assay with MALME-3M melanoma it was 106%; with MDA-MB-231 breast it was 91.9%; in the assay with RXF 393 renal it was 97.5%; with SF-268 CNS it was 95.5%. The growth in the assay on SF-295 CNS was 87.8%; in the assay with SF-539 CNS it was 98.9%; in the assay on UACC-257 melanoma, 90.9%; with M14 melanoma, 88.2%; with HCT-15 colon, 89.4%; in the assay on HT29 colon it was 79.2%. In addition, the growth is 83.1% in the assay with SNB-75 CNS; 106% with SNB-19 CNS; 88.4% in the assay on U251 CNS; 71.7% with PC-3 prostate; 79.7% in the assay on SK-MEL-5 melanoma; 87.7% with UACC-62 melanoma. Also, the figures for the growth in the assay on LOX IMVI melanoma and in the assay on SK-MEL-28 melanoma were 93.9% and 92.4%, respectively.

In the case of `COc1ccc(-c2nn(-c3ccc(NC(=O)c4cc(Cl)cc(Cl)c4)cc3)cc2-c2ccncc2)cc1Cl`, the growth with DU-145 prostate is 76.6%; with K-562 leukemia, 12%; in the assay with MALME-3M melanoma, 89.9%; with MDA-MB-231 breast, 25.1%; with RXF 393 renal it was -66.8% (active); with SF-268 CNS, 63.5%. Further, the growth in the assay on SF-295 CNS was -28.5% (active); in the assay with SF-539 CNS it was 47.8%; in the assay on UACC-257 melanoma, 85%; with M14 melanoma, 42.9%; with HCT-15 colon, 21.7%; in the assay with HT29 colon, 8.22% (active). The growth was 72.4% in the assay on SNB-75 CNS; 82.8% in the assay on SNB-19 CNS; 39.2% in the assay on U251 CNS; 47.9% in the assay on PC-3 prostate; 54.8% in the assay with SK-MEL-5 melanoma; 63.5% in the assay with UACC-62 melanoma. Also, the results for the growth in the assay with LOX IMVI melanoma and in the assay with SK-MEL-28 melanoma were 22.9% and 75.1%, respectively.
